According to PubChem BioAssay AID1159580 (chemical genetic matrix, 2015):
Several values for one entry are separate records, joined by “and”; a condition that tells them apart may be missing. Equal values may be shown once. In all, about 5,500 compounds went through this assay and about 2,000 (36%) were called active. Roughly 18% stayed inconclusive and do not appear here. No stated cut-off is given here; in the data, active means normalized growth mostly below about 0.91 (no sharp cut-off); inconclusive means no clear call, values can overlap the other calls; inactive means mostly above about 0.92. The list shows a part of the results.

Assay: chemical genetic growth profiling, strain panel (AID 1159580);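 further: tested at 20 µM; growth read once vehicle control cultures reached saturation at 30 °C; 1 = growth at the plate median or of vehicle wells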
Settings: S. cerevisiae deletion strains, growth OD

Measured: normalized growth

C[C@@H]1CC[C@H]2[C@@H](C)C(=O)O[C@@H]3O[C@@]4(C)CC[C@@H]1[C@]32OO4
active: locus YAL021C, strain ccr4, stronger effect = lower value 0.741 | locus YAL026C, strain drs2, stronger effect = lower value 0.824 | locus YAL030W, strain snc1, stronger effect = lower value 0.89 | locus YBL061C, strain skt5, stronger effect = lower value 0.903 | locus YBR009C, strain hhf1, stronger effect = lower value 0.788 | locus YBR023C, strain chs3, stronger effect = lower value 0.906 | locus YBR171W, strain sec66, stronger effect = lower value 0.889 | locus YBR231C, strain swc5, stronger effect = lower value 0.713 | locus YBR279W, strain paf1, stronger effect = lower value 0.864 | locus YCL011C, strain gbp2, stronger effect = lower value 0.869 | locus YCL016C, strain dcc1, stronger effect = lower value 0.837 | locus YCL029C, strain bik1, stronger effect = lower value 0.887 | locus YCL069W, strain vba3, stronger effect = lower value 0.924 | locus YCR088W, strain abp1, stronger effect = lower value 0.921 | locus YDL035C, strain GPR1, stronger effect = lower value 0.825 | locus YDL134C, strain PPH21, stronger effect = lower value 0.818 | locus YDL185W, strain tfp1, stronger effect = lower value 0.875 | locus YDL192W, strain arf1, stronger effect = lower value 0.867 | locus YDR069C, strain doa4, stronger effect = lower value 0.872 | locus YDR101C, strain arx1, stronger effect = lower value 0.887 | locus YDR137W, strain rgp1, stronger effect = lower value 0.388 | locus YDR150W, strain NUM1, stronger effect = lower value 0.899 | locus YDR159W, strain sac3, stronger effect = lower value 0.595 | locus YDR162C, strain NBP2, stronger effect = lower value 0.817 | locus YDR297W, strain sur2, stronger effect = lower value 0.893 | locus YDR318W, strain mcm21, stronger effect = lower value 0.841 | locus YDR335W, strain msn5, stronger effect = lower value 0.853 | locus YDR388W, stronger effect = lower value 0.868 | locus YDR392W, strain spt3, stronger effect = lower value 0.374 | locus YDR502C, strain sam2, stronger effect = lower value 0.815 | locus YEL003W, strain gim4, stronger effect = lower value 0.808 | locus YEL037C, strain rad23, stronger effect = lower value 0.915 | locus YEL061C, strain CIN8 (second series), stronger effect = lower value 0.889 | locus YEL061C, strain CIN8, stronger effect = lower value 0.891 | locus YER015W, strain faa2, stronger effect = lower value 0.761 | locus YER016W, strain bim1, stronger effect = lower value 0.904 | locus YER155C, strain BEM2 (second series), stronger effect = lower value 0.655 | locus YER155C, strain BEM2, stronger effect = lower value 0.922 | locus YER167W, strain BCK2, stronger effect = lower value 0.784 | locus YFR010W, strain ubp6, stronger effect = lower value 0.841 | locus YGL086W, strain mad1, stronger effect = lower value 0.827 | locus YGL240W, strain doc1, stronger effect = lower value 0.757 | locus YGL248W, strain PDE1, stronger effect = lower value 0.818 | locus YGL253W, strain hxk2, stronger effect = lower value 0.707 | locus YGR078C, strain PAC10, stronger effect = lower value 0.789 | locus YGR135W, strain pre9, stronger effect = lower value 0.858 | locus YHR013C, strain ard1, stronger effect = lower value 0.781 | locus YHR027C, strain rpn1, stronger effect = lower value 0.781 | locus YHR030C, strain SLT2, stronger effect = lower value 0.837 and 0.62 | locus YHR079C, strain IRE1 (second series), stronger effect = lower value 0.89 | locus YHR079C, strain IRE1, stronger effect = lower value 0.654 | locus YHR129C, strain ARP1, stronger effect = lower value 0.89 | locus YHR142W, strain chs7, stronger effect = lower value 0.856 | locus YHR200W, strain rpn10, stronger effect = lower value 0.851 | locus YIL066C, strain RNR3, stronger effect = lower value 0.805 | locus YIL125W, strain kgd1, stronger effect = lower value 0.893 | locus YIR030C, strain dcg1, stronger effect = lower value 0.918 | locus YJL092W, strain hpr5, stronger effect = lower value 0.859 | locus YJL095W, strain BCK1 (second series), stronger effect = lower value 0.798 | locus YJL095W, strain BCK1, stronger effect = lower value 0.625 and 0.71 | locus YJL115W, strain asf1, stronger effect = lower value 0.861 | locus YJL129C, strain trk1, stronger effect = lower value 0.703 | locus YJL134W, strain LCB3, stronger effect = lower value 0.927 | locus YJL164C, strain tpk1, stronger effect = lower value 0.871 | locus YJL166W, strain qcr8, stronger effect = lower value 0.813 | locus YJL168C, strain set2, stronger effect = lower value 0.915 | locus YJL187C, strain SWE1 (second series), stronger effect = lower value 0.843 | locus YJR066W, strain TOR1, stronger effect = lower value 0.738 | locus YJR075W, strain HOC1, stronger effect = lower value 0.79
inactive: locus YAL013W, strain DEP1, stronger effect = lower value 0.924 | locus YBR021W, strain FUR4, stronger effect = lower value 0.948 | locus YBR229C, strain ROT2, stronger effect = lower value 0.942 | locus YDL005C, strain med2, stronger effect = lower value 0.967 | locus YDL040C, strain nat1, stronger effect = lower value 0.949 | locus YDL074C, strain BRE1, stronger effect = lower value 0.83 | locus YDL101C, strain DUN1, stronger effect = lower value 0.913 | locus YDR001C, strain nth1, stronger effect = lower value 0.932 | locus YDR195W, strain ref2 0.956 | locus YDR334W, strain swr1, stronger effect = lower value 0.917 | locus YER110C, stronger effect = lower value 0.932 | locus YER111C, strain swi4, stronger effect = lower value 0.93 | locus YGL078C, strain dbp3, stronger effect = lower value 0.939 | locus YGL167C, strain pmr1, stronger effect = lower value 0.973 | locus YGL173C, strain kem1, stronger effect = lower value 0.907 | locus YGL227W, strain vid30, stronger effect = lower value 0.95 | locus YGR252W, strain gcn5, stronger effect = lower value 0.854 | locus YHR094C, strain hxt1, stronger effect = lower value 0.94 | locus YIL073C, strain SPO22, stronger effect = lower value 0.741 | locus YJL154C, strain vps35, stronger effect = lower value 0.928 | locus YJR043C, strain POL32, stronger effect = lower value 0.867
